Measurements: PubChem BioAssay AID588675 (Johns Hopkins Ion Channel Center, 2011)
Screen size: about 310,000 compounds; about 1,900 (0.61%) were called active.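 Rule for the calls: active = plate-corrected calcium response at least 3 library SD above typical, normal starting fluorescence, not activating the receptor alone; inactive = the rest.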 This excerpt belongs to a sample that is enriched for actives.

Molecular target: Mas-related G-protein coupled receptor member X1 (Homo sapiens) (UniProt Q96LB2)
Assay: allosteric enhancers of human MrgX1 signaling – HEK293 cells, Fluo-4 calcium flux, primary screen (AID 588675);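 note: compound read alongside a low EC10 to EC30 dose of BAM8-22 agonist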;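 for B-score: peak minus trough fluorescence over baseline measured at the second addition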
Conditions: MrgX1-HEK293, Fluo-4 calcium flux, FDSS, at 10 µM; active compounds read high

Mas-related G-protein coupled receptor member X1 (Homo sapiens), sequence (Q96LB2 whole entry, looked up): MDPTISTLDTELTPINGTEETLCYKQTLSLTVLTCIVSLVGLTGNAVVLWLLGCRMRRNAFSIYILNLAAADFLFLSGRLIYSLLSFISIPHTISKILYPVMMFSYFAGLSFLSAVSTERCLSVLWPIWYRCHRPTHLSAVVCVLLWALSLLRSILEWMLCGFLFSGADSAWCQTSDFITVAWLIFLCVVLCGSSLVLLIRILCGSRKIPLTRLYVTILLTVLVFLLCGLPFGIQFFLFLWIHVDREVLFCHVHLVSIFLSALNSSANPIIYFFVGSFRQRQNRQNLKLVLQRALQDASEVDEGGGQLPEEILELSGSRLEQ

Structure (SMILES)	B-score
CC(C)(C)NC(=O)COC(=O)c1cc(Cl)ccc1[N+](=O)[O-]	inactive
Fc1ccccc1COc1cccc2cccnc12	inactive
COC(=O)c1ccc(/C=N/N2C(C)CCCC2C)cc1 (configuration not stated)	6.7 (active)
COc1ccc(C(=O)NCc2nnc(SCC(=O)Nc3cccc(OC)c3)o2)cc1	inactive
CCN(CC)C(=O)CC1(c2ccccc2OC)CCOC(C(C)C)C1 (configuration not stated)	inactive
COc1ccc(-c2ccc(Nc3ccc(S(=O)(=O)N4CCCC4)cc3)nn2)cc1OC	inactive
CCOC(=O)C1(Cc2ccccc2C)CCCN(S(C)(=O)=O)C1 (configuration not stated)	inactive
COc1ccccc1OCCOc1ccc(/C=C2\C(=N)N3N=C(C)SC3=NC2=O)cc1	inactive
CN1/C(=C\C=C2\N=C(c3ccc(F)cc3)OC2=O)C(C)(C)c2ccccc21	19.6 (active)
COc1ccccc1-n1nnnc1S(=O)(=O)Cc1ccc(Cl)cc1	inactive
CCOc1ccc(OCC)c(NC(=O)CSc2nnc(Cn3cnc4ccccc43)n2C)c1	inactive
Cc1ccc(C(=O)Nc2nnc(-c3ccncc3)s2)o1	inactive
O=C1C(Cc2ccc(O)cc2)NC(=S)N1Cc1ccccc1 (configuration not stated)	9.49 (active)
Cn1c(/C(C#N)=C2/CCCCCN2)nc2ccccc21	8.34 (active)
CCC(C)c1ccc(O)c(/C=N/O)c1 (configuration not stated)	6.88 (active)
CCOc1ccc(C2=CC(c3ccccc3)n3ncnc3N2)cc1 (configuration not stated)	7.44 (active)
CN1CCN(C(=O)c2ccccc2NC(=O)COc2ccccc2Cl)CC1	inactive
O=C(c1cccc(S(=O)(=O)Nc2ccccc2Cl)c1)N1CCN(C(=O)c2ccco2)CC1	10.7 (active)
Cc1ccc(N2CC(C(=O)Nc3cc(Cl)ccc3-n3cncn3)CC2=O)cc1 (configuration not stated)	inactive
CCOc1cc(/C=C(\C#N)c2nc(-c3cccs3)c(NC(C)=O)s2)ccc1O	inactive
CC(=O)Nc1cccc(C(=O)OCN2C(=O)c3ccccc3C2=O)c1	inactive
O=C(c1cccc(-n2cccc2)c1)N1CCN(S(=O)(=O)c2ccc(F)cc2)CC1	inactive

Structure (SMILES)	B-score
Cc1ccc2c(=O)oc(N(C)C)nc2c1	inactive
COc1ccccc1CCNS(=O)(=O)c1cn(C)nc1C	inactive
O=C1NC2(CCCCCC2)C(=O)N1CCS(=O)(=O)Oc1ccccc1	inactive
Brc1ccccc1C1Nc2cccc3cccc(c23)N1	11.9 (active)
O=C(NCc1ccccc1Cl)c1ccc2c(=O)n(CC3CCCO3)c(=S)[nH]c2c1 (configuration not stated)	inactive
CC(=O)N1c2ccc(S(=O)(=O)N3CCCC(C(=O)Nc4cccc(F)c4)C3)cc2CC1C (configuration not stated)	inactive
Oc1c(Br)cc(/C=N/NC(=S)NCC2CCCO2)cc1Br (configuration not stated)	6.64 (active)
COc1ccc(CCNS(=O)(=O)c2cccc3cccnc23)cc1OC	inactive
Cc1ccc(C)c(N2CCN(S(=O)(=O)c3c(C)[nH]c(C)c3C(=O)N3CCCC3)CC2)c1	inactive
O=C(Nc1ccc(F)cc1)N1CCN(c2ccc(F)cc2)CC1	inactive
CCn1cc(C(=O)NCC(=O)NC(C)(C)CO)c(=O)c2cc3c(cc21)OCO3	inactive
CCOc1ccc2[nH]c(=O)c(CN(CCCO)S(=O)(=O)c3ccc(F)cc3)cc2c1	inactive
Cc1cc(NC(=O)CS(=O)(=O)c2cn(C)c3ccccc23)no1	inactive
CCCCCCCCCCCC(=O)O	inactive
Cc1ccc2c(c1)c1ncn(Cc3ccc(F)cc3)c(=O)c1n2C	inactive
CCOC(=O)C1CCN(S(=O)(=O)c2ccc3c(c2)N(C)C(=O)CC(=O)N3C)CC1	inactive
Cc1coc2cc3oc(=O)c(CCC(=O)O)c(C)c3cc12	inactive
N#CCC(=O)NC1CCC(CC2CCC(NC(=O)CC#N)CC2)CC1 (configuration not stated)	inactive
Cc1c(C(=O)N2CC(C)OC(C)C2)sc2nc(-c3ccccc3)cn12 (configuration not stated)	inactive
N#C/C=C(/c1ccc(F)cc1)N1CCOCC1	inactive
Cn1c(S(=O)(=O)O)nc2ccccc21	inactive
O=C(Nc1ccccc1N1CCCCC1)c1ccc2nccnc2c1	7.2 (active)

Structure (SMILES)	B-score
Cc1occc1C(=O)Nc1nnc(-c2ccncc2)s1	7.38 (active)
C/C(=N\NC(=S)Nc1ccc(C)cc1)c1cc2ccccc2o1	inactive
Cc1csc(=NC(=O)c2ccccc2)n1CCO	inactive
Cc1c(C(=O)N2CCCc3ccccc32)sc2nc(-c3ccccc3)cn12	10.8 (active)
COc1ccc(-c2nc3cc([N+](=O)[O-])ccc3o2)cc1OC	11 (active)
CC1(C)CC(=O)c2cnc3nc4ccccc4n3c2C1	inactive
COc1ccc(C2(C)NC(=O)N(CC(=O)c3ccc4c(c3)OCO4)C2=O)cc1 (configuration not stated)	inactive
CCC1=NN2C(=N)/C(=C/c3cc(C)n(-c4ccccc4)c3C)C(=O)N=C2S1	inactive
NC(=O)[C@H]1CC2(CC(c3cccc(NC(=O)[C@H]4CCC(=O)N4)c3)=NO2)CN1C(=O)c1ccccc1C(=O)c1ccccc1 (some centres not stated)	inactive
CC(C)C(=O)Nc1ccc2oc(=O)ccc2c1	inactive
COc1ccc(CCNC(=O)c2ccccc2-c2ccccc2C(=O)O)cc1OC	inactive
CC(C(=O)N=Nc1c(O)n(C)c2ccc(Br)cc12)n1cnc2ccccc2c1=O (configuration not stated)	inactive
CN(C(=O)CCNC(=O)Cn1ccc2ccccc2c1=O)c1ccc(Br)cc1	inactive
COC(CNC(=O)Cn1ncc2ccsc2c1=O)OC	inactive
Clc1ccc(Nc2ncnc3c2nnn3Cc2ccccc2)cc1	inactive
O=C(ON=C1CCN(S(=O)(=O)c2ccccc2)CC1)c1ccc(Cl)cc1	inactive
CC(C)c1ccc(Nc2nnc(SCC(=O)c3nnc(-c4ccccc4)o3)s2)cc1	inactive
Nc1ccc(Oc2ccc(Cl)cc2)cc1	6.95 (active)
O=C(NNC(=O)c1cc2c(s1)CCCC2)c1ccccc1	6.55 (active)
Cc1oc(-c2ccccc2F)nc1CS(=O)CC(=O)NCCN1CCCCC1C (configuration not stated)	inactive
CC(C)N(c1ccccc1)c1ncnc(NCCC(=O)O)c1[N+](=O)[O-]	inactive
COC(=O)C1=C(C)NC2=C(C(=O)c3ccccc32)C1c1ccc(-c2ccc(C(=O)O)cc2)o1 (configuration not stated)	16.1 (active)

Structure (SMILES)	B-score
COCC(=O)Nc1c(I)c(C(=O)NCC(O)CO)c(I)c(C(=O)N(C)CC(O)CO)c1I (configuration not stated)	inactive
CCn1c(C)nc2c1C(=O)c1ccccc1C2=O	6.92 (active)
CC(/C=C/c1ccccc1)=N\NC(=O)C1CC1(C)c1ccccc1 (configuration not stated)	inactive
COc1ccc(Nc2nnc(C)c3ccccc23)cc1	22.5 (active)
CC1=C(C/C=C(\C)CCCC(C)CCCC(C)CCCC(C)C)C(=O)c2ccccc2C1=O (configuration not stated)	inactive
CCOc1ccc(NC(=O)CCS(=O)(=O)c2ccc3c(c2)CCCN3C(=O)CC)cc1	inactive
Cc1ccsc1C1C(C#N)=C(N)OC2=C1C(=O)CC(C)C2 (configuration not stated)	inactive
CC(C)(C)Oc1ncc(Br)c(OC(C)(C)C)n1	inactive
CC(=O)NS(=O)(=O)c1ccc(N/C(N)=N/c2nc(C)cc(C)n2)cc1	inactive
COc1cccc(NS(=O)(=O)c2ccc(-c3coc(C)n3)cc2)c1	inactive
O=C(CN1C(=O)NC2(CCCCC2)C1=O)NCCC1=CCCCC1	inactive
O=C(c1ccc(OC2CCN(C(=O)c3cccnc3)CC2)cc1)N1CCCCCC1	6.62 (active)
COc1cccc2c(C)c(C(=O)O)[nH]c12	inactive
CSc1cccc(NC(=O)C2CCCN2S(=O)(=O)c2ccc3c(c2)CCC(=O)N3)c1 (configuration not stated)	inactive
O=C(c1cccc([N+](=O)[O-])c1)N1CCN(C(=O)c2ccco2)CC1	inactive
O=C(COC(=O)c1ccccc1Br)Nc1nnc(-c2ccccc2)o1	inactive
CCOc1ccc(NC(=O)N2CCN(CC)CC2)cc1	inactive
CCOc1ncccc1C(=O)NNC(=O)c1cccc(S(=O)(=O)Nc2ccccc2OC)c1	7.54 (active)
Cc1cc(S(=O)(=O)NC2CCCC2)ccc1-n1cnnn1	inactive
O=C(Cc1ccccc1)N1N=C(c2ccncc2)CC1(O)C(F)(F)F (configuration not stated)	inactive
CCOc1ccccc1Oc1cn[nH]c1-c1ccc(OC)cc1O	inactive
Cc1csc(=Nc2ccccc2)n1CCO	inactive

Structure (SMILES)	B-score
COC(=O)[C@]1(S(=O)(=O)c2ccccc2)C[C@@H]2ON=C(c3ccc(OC)cc3)[C@@H]2C1	inactive
Cc1ccnc(NC(=O)C(C)N2C(=O)c3ccccc3C2=O)c1 (configuration not stated)	7.9 (active)
Cc1ccc(S(=O)(=O)N(C)c2ccc(OCC(=O)OCC(=O)N(CC#N)c3ccccc3)cc2)cc1	inactive
O=C(C[C@H]1C(=O)N(c2ccc(F)c(F)c2)C[C@@H]1Cc1ccccc1)Nc1ccccc1	inactive
Cn1c(-c2sccc2OCc2cccc(C(F)(F)F)c2)n[nH]c1=S	inactive
CC(=O)N1N=C(c2ccccc2)OC1c1cccnc1 (configuration not stated)	inactive
COC(=O)c1ccc(CN2CCN(CCCc3ccccc3)C(CCO)C2)cc1 (configuration not stated)	inactive
COc1ccc(CCNS(=O)(=O)c2cccc([N+](=O)[O-])c2)cc1	inactive
COc1ccc(C(=O)/C=C/c2ccc(-c3ccccc3)cc2)cc1CSCC(=O)O	inactive
Cc1ccc2c(c1)C1CN(C)CCC1N2S(=O)(=O)c1ccc(Oc2ccc([N+](=O)[O-])cc2)cc1 (configuration not stated)	inactive
COCCNC(=O)c1ccc2nc(Cc3ccc(OC)c(OC)c3)oc2c1	inactive
COC(=O)c1c(NC(=O)CSc2nncs2)sc2c1CCCCC2	inactive
CC(=O)c1ccc(N=C2SCCCN2C(=O)C2CCCCC2)cc1	inactive
COC(=O)c1c(NC(=O)CCN2CCOCC2)sc2c1CCCC2	inactive
CCc1ccc(N(CC(=O)Nc2sc3c(c2C(=O)OC)CCCC3)S(C)(=O)=O)cc1	8.16 (active)
Cc1ccc(C2=N/C(=C\c3ccc(OS(=O)(=O)c4ccc(C)cc4)cc3)C(=O)O2)cc1	inactive
COc1cccc(NC(=O)CSc2nnc(Cc3ccc(OC)c(OC)c3)o2)c1	10.7 (active)
Cc1c(C2=CCN(S(=O)(=O)c3ccc(Cl)cc3)CC2)c2ccccc2n1C	inactive
Brc1ccc(C2=CC(c3ccco3)n3ncnc3N2)cc1 (configuration not stated)	inactive
